From article PMC12136788
Positions count from the first letter of the chain named. Over roughly 24,000 sequences, “enrichment r” has its median near 0.99; the highest 2% begin near 3.7. This is one part of a sample in which the highest values are shown more often than they occur.

T1: UNK ZnF1-3 (human, UniProt Q9C0B0 31-174)
T1 sequence: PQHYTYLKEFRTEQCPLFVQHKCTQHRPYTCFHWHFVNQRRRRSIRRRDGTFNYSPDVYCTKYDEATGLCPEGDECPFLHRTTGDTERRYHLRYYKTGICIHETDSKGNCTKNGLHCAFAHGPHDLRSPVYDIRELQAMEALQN

B1: chr2:114709107:114709108:+_ENSG00000115091_ENST00000536059|hu_mus|FALSE|FALSE (ssRNA)
RNA: GGGAGUUCUACAGUCCGACGAUCAGAGAGGACAAUGUUCUUGUAGAGAGGACGCCGGACAUCAAUGGGGCAAUUCUGAAUGACUUCAUCUACAACUUCUGAGAUAGGUUGUGUAAAAUCUGGAUUAGCAAACUCUGGAUGGAACAACAGAGGAUUGAGCAUCA
B2: chr2:9570881:9570882:+_ENSG00000119203_ENST00000238112|hu_mus|hu_hu_hu_mus_False|28_58 (ssRNA)
RNA: GGGAGUUCUACAGUCCGACGAUCACUUGUCUUCUGAAGGAACCAGGGCAGGGCUCCACAGUGAUCCAAAUGGAAAUGACUAAUUAACAGAAGGUCGAUCUCAGCUGGGUCAAUUAAGUCAAUGUAAGGAAGGGCAUCCAUUCCCAACAGAGGAUUGAGCAUCA
B3: chr1:220276048:220276049:+_ENSG00000067704_ENST00000302637|hu_hu|hu_hu_hu_mus_True|48_78 (ssRNA)
RNA: GGGAGUUCUACAGUCCGACGAUCGCAAAUUGCCUGGUUGGCGGGAAUUGUCCAAGGUUGUGUGGUCCAAACUAAAACGCUAACAGGAGAUGAACCAUCUGUAAGAGACUCCAACUUCGGAGGAGGUCUCAGGAGGGGGAAUCUCAACAGAGGAUUGAGCAUCA
B4: chr1:220276048:220276049:+_ENSG00000067704_ENST00000302637|hu_hu|hu_hu_hu_mus_True|8_58 (ssRNA)
RNA: GGGAGUUCUACAGUCCGACGAUCGCAAAUUGCCUGGUUGGCGGGAAUUGUCCAAGGCUGGGUGGUCCAAACUAAAAUACUAACAGGGGAUGAGGCAUCUGUAAGAGACUCCAACUUCGGAGGAGGUUUUAAGAGAGGGAAUCUCAACAGAGGAUUGAGCAUCA
B5: chr5:141234466:141234467:-_ENSMUSG00000000149_ENSMUST00000000153|mus_mus|FALSE|FALSE (ssRNA)
RNA: GGGAGUUCUACAGUCCGACGAUCAGGACAAUAGUCAAGGGUAACAGUGAAAUUAAAAUUAAAAAAAAAAAUACAAACGCCUAAGGUCUGGGAGAAACCUGACUACAAUCUACGUGGAGAAACUUGUAAAUGACUCCAGCCUGGCAACAGAGGAUUGAGCAUCA
B6: chr1:220276048:220276049:+_ENSG00000067704_ENST00000302637|hu_hu|hu_hu_hu_mus_True|8_28 (ssRNA)
RNA: B4 RNA with U77C, A78G, C108U, U109G, C114U
B7: chr20:21346065:21346066:+_ENSG00000088930_ENST00000377191|hu_hu|FALSE|FALSE (ssRNA)
RNA: GGGAGUUCUACAGUCCGACGAUCUCCUGGAAGCAUUACAGCUUUAAAAAUGUAAUCUUCAGCAAACUGUGGGUCUUUAAAAUUAAUACUGACUACAGUGUUCUGUGUCAGAUCCCUUAACAUAGGAACAGGAGAACAUACUAUCAACAGAGGAUUGAGCAUCA
B8: chr5:141234466:141234467:-_ENSMUSG00000000149_ENSMUST00000000153|mus_mus|motif|central (ssRNA)
RNA: B5 RNA with U81G, A82G
B9: chr1:220276048:220276049:+_ENSG00000067704_ENST00000302637|hu_hu|hu_hu_hu_mus_True|1_38 (ssRNA)
RNA: B3 RNA with U57C, U60G, A87G, A93G, C94G, G100A, G138A, C142U
B10: chr1:59924863:59924864:+_ENSMUSG00000067336_ENSMUST00000087435|mus_hu|FALSE|FALSE (ssRNA)
RNA: GGGAGUUCUACAGUCCGACGAUCGCUGCCAAAUUUUAGCCGGGGCUCUUUUGUUGAAUUUUUGGUGUUCAAAGGCAAACUAGUAGGUCUCUUGGGAAGGUUCUGCUGCUUGGGGAGAGGAUAGAUCUGAGUAGGCAGAACAUCCAACAGAGGAUUGAGCAUCA
B11: chr17:13115065:13115066:+_ENSMUSG00000068039_ENSMUST00000151287|mus_hu|motif|central (ssRNA)
RNA: GGGAGUUCUACAGUCCGACGAUCAAUAGUUGCUCCAGAAGCUUUGGCAAUGCGUUUAAGGUCCCUUUUUAAAACUCUUCGGACUGCCAUAGCACCAGCCUCCACAAAAUACUUCAGACACAUAUCAUCAAUUCCACCAGUGGUCAACAGAGGAUUGAGCAUCA
B12: chr7:112906983:112906984:-_ENSMUSG00000036862_ENSMUST00000078482|mus_mus|FALSE|FALSE (ssRNA)
RNA: GGGAGUUCUACAGUCCGACGAUCUGGGGAGAUAACUGGAGUCCCUGGUGGUGCAUUUUCACGGAGCACAGCCUCACUACUAGUUCUGGGAAAGCGGGGUCCACGCUCAGGCUCUCCCUGUAUUCCAACAACGACCACACCAGUCAACAGAGGAUUGAGCAUCA
B13: chr12:48362563:48362564:+_ENSG00000134291_ENST00000256686|hu_hu|hu_hu_hu_mus_False|18_58 (ssRNA)
RNA: GGGAGUUCUACAGUCCGACGAUCUCCGUCAAGCCCUUCGAUAGACCCUUGCGGGGGAAACUGUAAUCACUUUGUAUUUCUAAAAAAAAGAAACGCCAAAAACUUUCCAAAAAGCGGUUCAAAAAGCAGGCGGGAGGGGGAGGUCAACAGAGGAUUGAGCAUCA
B14: chr4:140556289:140556290:+_ENSMUSG00000036622_ENSMUST00000037055|mus_mus|mus_mus_mus_hu_False|18_68 (ssRNA)
RNA: GGGAGUUCUACAGUCCGACGAUCGAUGGAGCUCACCAGGCCCCCUUUUGCCGUGCAGAACCCUGUGCGAGUCACCACUGCCAGGACGUGCGGUCCCACAUAGGCCCGGGCCUGCAAAAUGAGGGUGCCGCAGAAGAGUGUGUGCAACAGAGGAUUGAGCAUCA
B15: chr2:176857141:176857142:-_ENSG00000144320_ENST00000272748|hu_hu|motif|central (ssRNA)
RNA: GGGAGUUCUACAGUCCGACGAUCUUUUUGUAAUCUCUGAUUUUUUUCCCUAAAUUCUUCCAAUGCUUGAAUUUCCUUAUCGGUACUUUCUAGAACUUCUACAGUUGAAGGUUUUGUCCUCCAUCGAGAAAAUAAUCCACCCAUCAACAGAGGAUUGAGCAUCA
B16: chr4:144461564:144461565:+_ENSG00000153147_ENST00000283131|hu_hu|motif|central (ssRNA)
RNA: GGGAGUUCUACAGUCCGACGAUCCCUCCCUUGUUGAAUGACUAUUGAAUCCAGUCUGAGUUUCAUCUCAGCACGUUCGGCGGUUCUUUCUUCUACAGUGUUAUCAGUUAUAAAGCGGAACACUCUGACUGUCUUAGUCUGCCCCAACAGAGGAUUGAGCAUCA
B17: chr12:493273:493274:-_ENSG00000073614_ENST00000399788|hu_mus|hu_hu_hu_mus_False|28_108 (ssRNA)
RNA: GGGAGUUCUACAGUCCGACGAUCUUUUCUCUCUACCACAGGGAUCUUCAAUGUAGAUCCUUGAAGUUCCCAAAAUUUUGCCAGUUGAUCCAAGAAGUCCAAUCUUACUCUGGUCAUUGCCUCAAGUUCAUUCAGGCGCUGGACCAACAGAGGAUUGAGCAUCA

biological target: T1, UNK ZnF1-3; experiment: nsRBNS (natural sequence RNA bind-n-seq); RBNS binding buffer (assumed for nsRBNS): 25 mM Tris pH 7.5, 150 mM KCl, 3 mM MgCl2, 0.01% Triton X-100, 500 ug/ml BSA, 20 U/ml SUPERase-In, 4 C; UNK is unkempt and MSI1 is Musashi-1; names of the RNAs are library labels; protein concentration not given here; high values mean tight binding

In order of rising binding signal:
1. B15  0.655 enrichment R
2. B17  0.902 enrichment R
3. B16  0.923 enrichment R
4. B14  0.954 enrichment R
5. B12  0.989 enrichment R
6. B7  1.24 enrichment R
7. B11  1.25 enrichment R
8. B1  1.28 enrichment R
9. B3  1.31 enrichment R
10. B10  1.44 enrichment R
11. B2  1.47 enrichment R
12. B13  1.93 enrichment R
13. B6  2.55 enrichment R
14. B9  3.48 enrichment R
15. B4  3.69 enrichment R
16. B8  11.3 enrichment R
17. B5  14.8 enrichment R
